# Assay outcomes as filed in PubChem BioAssay.
# The list is not random: actives were taken first. Their share in the collection is about 11%.
# PNC inhibitor = blocks assembly of the perinucleolar compartment. AID 2417. activity change (PNC), negative = inhibition, % at 10 µM. actives 3.1% (n = 140,000). PC3M PTB-GFP, PNC prevalence imaging, 16 h; stronger effect = lower value;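 active = readout at or below -70, meaning at least 70% loss of cells showing the perinucleolar compartment, a nuclear body marking cancer cells; inconclusive = readout between -30 and a set limit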;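 note: plate controls were DMSO wells for no effect and camptothecin positive control wells for full effect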
#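 PC3M cells stably expressing PTB-GFP, 750–1000 cells/well, treated 16 h at 37 °C with compound (23 nl of library stock), in duplicate. After paraformaldehyde fixation and Hoechst stain, imaged at 20x; PNC prevalence scored by image analysis.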
# KDM4E inh = inhibitors of human JMJD2E histone demethylase; actives 1.6% (n = 230,000); JMJD2E catalytic domain, FDH-coupled NADH fluorescence (FDH is formaldehyde dehydrogenase); Potency, µM (doses to about 57.1 µM), without a hit: at the highest dose activity change, negative = inhibition, usual class: inhibitors;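 note: potency is the fitted concentration of half-maximal effect; 0% = wells with enzyme and -100% = buffer wells without enzyme; nearly all actives have a fitted effect of over 50% in size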
# Target sequence (B2RXH2 1-337 limits assumed): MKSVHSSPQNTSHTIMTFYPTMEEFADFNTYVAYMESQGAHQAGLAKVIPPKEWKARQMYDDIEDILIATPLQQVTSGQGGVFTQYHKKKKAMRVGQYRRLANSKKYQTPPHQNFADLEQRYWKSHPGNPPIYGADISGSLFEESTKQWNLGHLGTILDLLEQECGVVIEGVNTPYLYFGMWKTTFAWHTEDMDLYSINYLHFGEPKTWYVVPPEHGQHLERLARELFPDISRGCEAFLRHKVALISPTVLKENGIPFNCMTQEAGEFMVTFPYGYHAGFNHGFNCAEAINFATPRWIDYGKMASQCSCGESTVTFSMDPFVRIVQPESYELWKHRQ
# ALDH1A1 inh = blocks purified human ALDH1A1 activity | P00352 | Purified ALDH1A1, NADH fluorescence, propionaldehyde substrate | Potency, µM (series often up to 75.3 µM), for inactives: top-dose activity, negative = inhibition, usual class: inhibitors | actives 7.3% (n = 220,000) | AID 1030;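 note: potency is the fitted concentration of half-maximal effect; plate controls were no enzyme wells and a reference inhibitor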
# HPGD inh = HPGD (human) dehydrogenase inhibition; actives 4.3% (n = 150,000); AID 894; purified HPGD, NADH fluorescence kinetic, PGE2 substrate; Potency, µM, inactives show at the highest dose activity change, negative = inhibition, most hits filed as inhibitors; P15428; note: potency is the fitted concentration of half-maximal effect
# Target sequence (P15428 whole entry, looked up): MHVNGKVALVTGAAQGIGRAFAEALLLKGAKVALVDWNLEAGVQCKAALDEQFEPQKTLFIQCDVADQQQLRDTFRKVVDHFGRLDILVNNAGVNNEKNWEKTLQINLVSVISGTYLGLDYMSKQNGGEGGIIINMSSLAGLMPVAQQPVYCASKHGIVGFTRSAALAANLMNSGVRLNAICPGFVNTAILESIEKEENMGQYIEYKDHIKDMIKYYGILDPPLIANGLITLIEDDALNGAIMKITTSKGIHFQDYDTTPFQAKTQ
#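 NADH formation kinetics: reaction with 30 uM PGE2 and 1 mM NAD+ (final), 20 nM enzyme, Tris-HCl pH 8 with Tween 20, after 15 min compound preincubation at room temperature. Fluorescence change, last versus first of five reads.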
# * marks the source's active call; other numbers are inactive results; ? = inconclusive; . = no result shown; [ ] = remark or other dose. Unless noted, calls come from the whole dose curve; as a rule, active = well fitted inhibition curve with a large enough effect (not every such curve was filed as active); inconclusive = small, poorly fitted or top-dose-only effect, or another doubt; inactive = no such curve, though single readings can be large or run the other way. Unless noted, % is set by controls: 0 for no effect and ±100 for the full control effect.
SMILES,PNC inhibitor,KDM4E inh,ALDH1A1 inh,HPGD inh
COc1ccc(CCC(=O)Nc2cccc(S(=O)(=O)N(C)C)c2)cc1OC,36.8,3.2%,-9.2%,-7.5%
CCc1cc(C(=O)O)c(NC(=O)C(c2ccccc2)c2ccccc2)s1,-2.8,1.6%,12.6µM*,-1.3%
CC1CCCC/C1=N\NS(=O)(=O)c1ccc(Br)cc1 (stereo not given),24.9,-0.3%,4.47µM*,1.0%
COc1cc2[nH]c(=O)n(CCC(=O)NCCCN3CCN(c4ccccc4F)CC3)c(=O)c2cc1OC,.,?,-8.8%,.
Cc1cc(/C=N/O)c(C)n1-c1cccc(Cl)c1,.,-2.6%,14.1µM*,.
COC(=O)C1=C(C(=O)OC)[C@@H]2N(Cc3ccccc3)c3ccccc3[C@@]23C[C@@H](C(=O)OC)N(S(=O)(=O)c2ccc(OC)cc2)C3=N1,.,-1.5%[11.4 µM],2.1%[13.5 µM],2.4%
Cc1ccc(C2NC(=O)NC(O)(C(F)(F)F)C2C(=O)c2cccs2)o1 (stereo not given),-27.4,-6.3%,?,-6.6%
O=C(c1ccco1)n1c(=S)nc2ccccn21,-12.9,?,20µM*,11.2µM*
O=C(O)c1ccccc1-n1c(-c2ccccc2)cc2c1CCCC2=O,.,-6.9%,-3.5%,.
O=C(O)c1ccc(N/N=C/c2ccc(-c3ccccc3)cc2)cc1,.,?,3.0%,.
Cc1cc(C)c2cc(CN(Cc3ccco3)C(=S)NCC3CCCO3)c(=O)[nH]c2c1 (stereo not given),.,?,25.1µM*,.
CC1=NN(c2ccccc2)C(=O)/C1=C\c1cc(C)n(-c2ccccc2)c1C,?,3.3%,?,-23.6%
CC(C)NC(=O)N1CC[C@@]2(CCCN(C(=O)c3cc(C(F)(F)F)cc(C(F)(F)F)c3)C2)C1,.,.,-1.2%,-1.9%
CCc1c(C)sc(NC(=O)c2cc(C)no2)c1C#N,32.5,-4.2%,12.6µM*,31.6µM*
CC(=O)Nc1cccc(OCCCNS(=O)(=O)c2ccc(F)cc2)c1,.,-7.8%,4.4%,.
O=S(=O)(c1ccccc1)N1CCC[C@@]2(CCN(c3ccncc3)C2)C1,.,.,5.3%,5.6%
Cc1ccccc1NC(=O)CC1(c2ccc(N(C)C)cc2)C(=O)c2ccccc2C1=O,-90.2*,-2.4%,12.6µM*,-19.6%
Cc1ccc2nc(C)cc(C(=O)N3CCCC(CO)(Cc4ccccc4C)C3)c2c1 (stereo not given),.,-14.8%,-4.2%,.
Cc1ccc(O)c(C=Nc2cc(C)ccc2O)c1,?,20µM*,-4.1%,-16.4%
CCN(c1ccc(NC(=O)COC(=O)CCc2cc(OC)c(OC)c(OC)c2)cc1)C(C)C,.,5.9%,17.8µM*,.
O=C(O)c1ccccc1C(=O)c1cccs1,?,-1.5%,4.8%,-10.1%
S=C(NCC1CCCO1)Nc1cc(Cl)c(Cl)cc1Cl (stereo not given),.,-6.4%,-4.6%,.
CC1(C#CC[N+]2(C)CCCCC2)CCC2C(O1)c1ccccc1OC2(C)C (stereo not given),.,?,31.6µM*,.
O=C/C=C/c1ccc(O)cc1,.,28.2µM*,3.55µM*,-14.2%
NC(=O)Nc1cccc2ccccc12,-104.8*,?,-3.8%,-14.8%
SMILES,PNC inhibitor,KDM4E inh,ALDH1A1 inh,HPGD inh
COc1ccccc1C(=O)Nc1onc(C)c1C#N,.,2.2%,?,.
O=C(O)/C=C\C=C/c1ccc2c(c1)OCO2,.,.,-9.2%[13.5 µM],-25.3%
CCOC(=O)CSC1=C(C#N)C(=O)NC(c2ccc(OC)cc2)S1 (stereo not given),10.7,?,20µM*,-15.8%
O=C(Nc1cc(Cl)cc(Cl)c1)N1CCCC1,.,-3.6%,.,.
O=c1c(-c2cccc(Cl)c2)nc2cncnc2n1-c1ccccc1,.,.,-7.3%,.
NC(=S)NNc1ccnc2cc(Cl)ccc12,.,-17.7%,1.41µM*,.
Cc1ccc(C)c(S(=O)(=O)NCc2ccc(C(=O)N3CCCCCC3)cc2)c1,?,5.2%,-4.6%,7.08µM*
NC(=O)c1ccc(SCC(=O)NC2CCCCC2)c([N+](=O)[O-])c1,.,1.4%,2.5%,.
CCOC(=O)CSc1nc2c(sc3ccc([N+](=O)[O-])cc32)c(=O)n1Cc1ccco1,-86.6*,-3.5%,?,-16.1%
CCOC(=O)C1CSc2[nH]c(=O)sc2C1c1ccccc1 (stereo not given),5.0,-1.1%,28.2µM*,-6.8%
O=C(Nc1cnccc1C(F)(F)F)NC1CCCCC1,.,-7.1%,3.7%,.
O=C(NCc1ccco1)c1ccc2ccccc2c1,?,-3.8%,0.9%,31.6µM*
CC(C)c1nnc(SCC(=O)Nc2ccc3c(c2)OCO3)n1C,-100.0*,6.4%,3.5%,-8.1%
CCOC(=O)CSC1=C(C#N)C(=O)NC(c2ccc(OC)c(OC)c2)S1 (stereo not given),27.0,?,?,-14.3%
CCOc1ccc(C(=O)NC(=S)Nc2cccnc2)cc1[N+](=O)[O-],.,-0.8%,-2.0%,.
CC(=O)CSc1nsc(SCC(C)=O)c1C#N,152.7,-9.6%,28.2µM*,?
CS(=O)(=O)N1CCN(c2ccccc2NC(=O)c2ccc(Br)o2)CC1,-24.7,4.8%,3.16µM*,-6.9%
O=C(NCc1ccccc1)c1ccc(-c2ccc(F)cc2)o1,32.7,?,?,?
N#C/C(=C\c1ccc[nH]1)S(=O)(=O)c1ccccc1,11.6,-6.2%,6.3%,4.47µM*
CN(C)c1ccc(P(=O)(OCc2ccccc2)C(O)c2ccccc2)cc1 (stereo not given),.,-0.6%,-14.7%,.
COc1ccccc1CN1CCCC2(CCN(C(=O)c3cccc(F)c3)CC2)C1,.,.,7.5%,-3.7%
CCOC(=O)c1nnn(-c2nonc2N)c1CN1CCc2ccccc2C1,-83.2*,-6.4%,?,0.4%
O=[N+]([O-])c1c(NCCO)cc(N2CCN(Cc3ccc4c(c3)OCO4)CC2)c2nonc12,69.9,1.4%,?,-29.2%
Cc1ccc(Cn2c(CN(C)Cc3ccccc3)nc3c2c(=O)n(C)c(=O)n3C)cc1,-10.9,-5.4%,7.08µM*,-8.4%
Cc1noc(NS(=O)(=O)c2ccc(NC(=O)CSc3nc4c(cc3C#N)CCCCC4)cc2)c1C,0.7,-0.3%,-4.1%,28.2µM*
SMILES,PNC inhibitor,KDM4E inh,ALDH1A1 inh,HPGD inh
O=C1C(C=Nc2ccccc2O)=C(O)c2ccccc21,0.0,-11.9%,5.7%,-13.7%
O=c1[nH][nH]c2c(N=Cc3ccccc3O)ccc(F)c12,.,-11.4%,8.91µM*,.
C[C@@H]1/C=C\CC(=O)OC[C@H](C)C(=O)N[C@@H](Cc2ccccc2)C(=O)OC1,.,.,6.6%[13.5 µM],.
O=C(NCC(c1cccnc1)N1CCN(c2ccc(F)cc2)CC1)c1ccc(F)cc1 (stereo not given),-20.7,-3.1%,31.6µM*,-12.1%
COCCNc1nc(CSc2ccccc2)nc2sc(C)c(C)c12,-85.9*,-9.1%,?,.
CCOC(=O)CSc1nc2cc3c(cc2cc1C#N)OCO3,-126.5*,164.4%,-2.1%,-12.5%
COC(=O)c1sccc1NC(=O)CC1C(=O)NCCN1C(=O)Nc1cc(Cl)ccc1OC (stereo not given),.,-0.6%,.,.
CC(NC(=O)C1CC12CCC2)c1ccccc1 (stereo not given),-12.4,8.4%,3.0%,?
O=C(NC(=S)Nc1ccc(O)cc1)c1ccccc1Cl,.,3.5%,17.8µM*,.
